# Reference: PubChem BioAssay AID1159580 (chemical genetic matrix, 2015)
# Values joined by “and” are separate entries in the source; they are usually repeats but may differ in a detail not shown here. Equal values may be shown once. In all, about 5,500 compounds went through this assay and about 2,000 (36%) were called active. Another 18% or so got no clear call; they are omitted. Rule as the data show it: active = normalized growth mostly below about 0.91 (no sharp cut-off); inconclusive = no clear call, values can overlap the other calls; inactive = mostly above about 0.92. The list shows a part of the results.
# Assay: chemical genetic growth profiling, strain panel (AID 1159580);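 also: tested at 20 µM; growth read once vehicle control cultures reached saturation at 30 °C; 1 = growth at the plate median or of vehicle wells; lower values mean less growth of the strain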
# Settings: S. cerevisiae deletion strains, growth OD
smiles,measurement,setting,value
C[C@]12CCC3C(CC[C@H]4CC(=O)CC[C@]34C)C1CCC2=O (stereo partly specified),normalized growth,"locus YAL021C, strain ccr4, stronger effect = lower value",0.737 (active)
same,normalized growth,"locus YAL026C, strain drs2, stronger effect = lower value",0.949 (inactive)
same,normalized growth,"locus YAL030W, strain snc1, stronger effect = lower value",0.938 (inactive)
same,normalized growth,"locus YBL061C, strain skt5, stronger effect = lower value",0.987 (inactive)
same,normalized growth,"locus YBR009C, strain hhf1, stronger effect = lower value",0.79 (active)
same,normalized growth,"locus YBR021W, strain FUR4, stronger effect = lower value",0.781 (active)
same,normalized growth,"locus YBR023C, strain chs3, stronger effect = lower value",0.942 (inactive)
same,normalized growth,"locus YBR171W, strain sec66, stronger effect = lower value",1 (inactive)
same,normalized growth,"locus YBR229C, strain ROT2, stronger effect = lower value",0.964 (inactive)
same,normalized growth,"locus YBR231C, strain swc5, stronger effect = lower value",0.999 (inactive)
same,normalized growth,"locus YBR279W, strain paf1, stronger effect = lower value",0.983 (inactive)
same,normalized growth,"locus YCL011C, strain gbp2, stronger effect = lower value",0.86 (active)
same,normalized growth,"locus YCL016C, strain dcc1, stronger effect = lower value",0.94 (inactive)
same,normalized growth,"locus YCL029C, strain bik1, stronger effect = lower value",0.948 (inactive)
same,normalized growth,"locus YCL069W, strain vba3, stronger effect = lower value",0.979 (inactive)
same,normalized growth,"locus YCR088W, strain abp1, stronger effect = lower value",1.03 (inactive)
same,normalized growth,"locus YDL005C, strain med2, stronger effect = lower value",1.03 (inactive)
same,normalized growth,"locus YDL035C, strain GPR1, stronger effect = lower value",0.787 (active)
same,normalized growth,"locus YDL040C, strain nat1, stronger effect = lower value",1.03 (inactive)
same,normalized growth,"locus YDL074C, strain BRE1, stronger effect = lower value",0.795 (inactive)
same,normalized growth,"locus YDL101C, strain DUN1, stronger effect = lower value",0.978 (inactive)
same,normalized growth,"locus YDL185W, strain tfp1, stronger effect = lower value",0.932 (inactive)
same,normalized growth,"locus YDL192W, strain arf1, stronger effect = lower value",0.866 (active)
same,normalized growth,"locus YDR001C, strain nth1, stronger effect = lower value",1.03 (inactive)
same,normalized growth,"locus YDR069C, strain doa4, stronger effect = lower value",0.942 (inactive)
same,normalized growth,"locus YDR101C, strain arx1, stronger effect = lower value",0.947 (inactive)
same,normalized growth,"locus YDR137W, strain rgp1, stronger effect = lower value",0.549 (active)
same,normalized growth,"locus YDR150W, strain NUM1, stronger effect = lower value",1.01 (inactive)
same,normalized growth,"locus YDR159W, strain sac3, stronger effect = lower value",0.799 (active)
same,normalized growth,"locus YDR162C, strain NBP2, stronger effect = lower value",0.408 (active)
same,normalized growth,"locus YDR195W, strain ref2",1.28 [resistant] (active)
same,normalized growth,"locus YDR297W, strain sur2, stronger effect = lower value",0.939 (inactive)
same,normalized growth,"locus YDR318W, strain mcm21, stronger effect = lower value",0.895 (active)
same,normalized growth,"locus YDR334W, strain swr1, stronger effect = lower value",1.05 (inactive)
same,normalized growth,"locus YDR335W, strain msn5, stronger effect = lower value",0.932 (inactive)
same,normalized growth,"locus YDR388W, stronger effect = lower value",0.86 (active)
same,normalized growth,"locus YDR392W, strain spt3, stronger effect = lower value",0.495 (active)
same,normalized growth,"locus YDR502C, strain sam2, stronger effect = lower value",0.835 (active)
same,normalized growth,"locus YEL003W, strain gim4, stronger effect = lower value",0.774 (active)
same,normalized growth,"locus YEL037C, strain rad23, stronger effect = lower value",1.01 (inactive)
same,normalized growth,"locus YEL061C, strain CIN8 (second series), stronger effect = lower value",1.01 (inactive)
same,normalized growth,"locus YEL061C, strain CIN8, stronger effect = lower value",0.994 (inactive)
same,normalized growth,"locus YER015W, strain faa2, stronger effect = lower value",0.985 (inactive)
same,normalized growth,"locus YER016W, strain bim1, stronger effect = lower value",0.998 (inactive)
same,normalized growth,"locus YER110C, stronger effect = lower value",0.958 (inactive)
same,normalized growth,"locus YER111C, strain swi4, stronger effect = lower value",0.998 (inactive)
same,normalized growth,"locus YER155C, strain BEM2 (second series), stronger effect = lower value",0.753 (active)
same,normalized growth,"locus YER155C, strain BEM2, stronger effect = lower value",1.04 (inactive)
same,normalized growth,"locus YER167W, strain BCK2, stronger effect = lower value",0.966 (inactive)
same,normalized growth,"locus YFR010W, strain ubp6, stronger effect = lower value",0.973 (inactive)
same,normalized growth,"locus YGL078C, strain dbp3, stronger effect = lower value",0.943 (inactive)
same,normalized growth,"locus YGL086W, strain mad1, stronger effect = lower value",0.971 (inactive)
same,normalized growth,"locus YGL167C, strain pmr1, stronger effect = lower value",1.02 (inactive)
same,normalized growth,"locus YGL173C, strain kem1, stronger effect = lower value",0.821 (active)
same,normalized growth,"locus YGL227W, strain vid30, stronger effect = lower value",1.08 (inactive)
same,normalized growth,"locus YGL240W, strain doc1, stronger effect = lower value",0.768 (active)
same,normalized growth,"locus YGL248W, strain PDE1, stronger effect = lower value",0.912 (inactive)
same,normalized growth,"locus YGL253W, strain hxk2, stronger effect = lower value",0.92 (inactive)
same,normalized growth,"locus YGR135W, strain pre9, stronger effect = lower value",0.856 (active)
same,normalized growth,"locus YGR252W, strain gcn5, stronger effect = lower value",0.692 (active)
same,normalized growth,"locus YHR013C, strain ard1, stronger effect = lower value",0.978 (inactive)
same,normalized growth,"locus YHR027C, strain rpn1, stronger effect = lower value",0.985 (inactive)
same,normalized growth,"locus YHR030C, strain SLT2, stronger effect = lower value",0.974 (inactive) and 0.898 (inactive)
same,normalized growth,"locus YHR079C, strain IRE1 (second series), stronger effect = lower value",0.991 (inactive)
same,normalized growth,"locus YHR079C, strain IRE1, stronger effect = lower value",0.901 (inactive)
same,normalized growth,"locus YHR094C, strain hxt1, stronger effect = lower value",0.997 (inactive)
same,normalized growth,"locus YHR129C, strain ARP1, stronger effect = lower value",0.96 (inactive)
same,normalized growth,"locus YHR142W, strain chs7, stronger effect = lower value",0.803 (active)
same,normalized growth,"locus YHR200W, strain rpn10, stronger effect = lower value",0.928 (inactive)
same,normalized growth,"locus YIL066C, strain RNR3, stronger effect = lower value",0.795 (active)
same,normalized growth,"locus YIL073C, strain SPO22, stronger effect = lower value",0.782 (inactive)
same,normalized growth,"locus YIL125W, strain kgd1, stronger effect = lower value",0.989 (inactive)
same,normalized growth,"locus YIR030C, strain dcg1, stronger effect = lower value",0.976 (inactive)
same,normalized growth,"locus YJL092W, strain hpr5, stronger effect = lower value",0.978 (inactive)
same,normalized growth,"locus YJL095W, strain BCK1 (second series), stronger effect = lower value",0.632 (active)
same,normalized growth,"locus YJL095W, strain BCK1, stronger effect = lower value",0.743 (active) and 0.898 (inactive)
same,normalized growth,"locus YJL115W, strain asf1, stronger effect = lower value",1.01 (inactive)
same,normalized growth,"locus YJL129C, strain trk1, stronger effect = lower value",0.851 (active)
same,normalized growth,"locus YJL134W, strain LCB3, stronger effect = lower value",1.01 (inactive)
same,normalized growth,"locus YJL154C, strain vps35, stronger effect = lower value",1.03 (inactive)
same,normalized growth,"locus YJL164C, strain tpk1, stronger effect = lower value",0.847 (active)
same,normalized growth,"locus YJL166W, strain qcr8, stronger effect = lower value",0.815 (active)
same,normalized growth,"locus YJL168C, strain set2, stronger effect = lower value",1 (inactive)
same,normalized growth,"locus YJL187C, strain SWE1 (second series), stronger effect = lower value",0.92 (inactive)
same,normalized growth,"locus YJL187C, strain SWE1, stronger effect = lower value",0.923 (active)
same,normalized growth,"locus YJR043C, strain POL32, stronger effect = lower value",0.883 (inactive)
